Compounds with a hit are over-represented: about 3.7% of the library has one in this group of screens.
Sm TGR block: qHTS Assay for the Inhibitors of Schistosoma Mansoni Peroxiredoxins; Schistosoma mansoni thioredoxin glutathione reductase (TGR), Q962Y6; 360,000 compounds, 3% hits; AID 485364, 2010; Potency, µM (titrated, usually from 114 µM), hits mostly inhibitors; purified TGR, DTNB reduction, TNB absorbance 405 nm; further: nearly all actives have a fitted effect of over 60% in size
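TGR 20 nM + NADPH 100 uM (dispensed conc.), cpd preinc 15 min RT; start with NADPH (500 uM addition) then DTNB (15 mM addition). Kinetic TNB absorbance, 405 nm filter. Four-parameter Hill fit across titration.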
FMDV antiviral: High Throughput Screening for Foot and Mouth Disease Virus Antivirals | FMDV antiviral cell-based qHTS | 410,000 compounds, 1.2% hits | Potency, µM (titrated, usually from 57.9 µM), hits mostly inhibitors; calls by dose curve; tested in HEK293T cells; further: read-out not given here; nearly all actives have a fitted effect of over 45% in size
RE007 growth inh: qHTS Assay for Inhibitors of the HIV-1 protein Vpr; S. pombe RE007 Vpr strain, BacTiter-Glo ATP luminescence, 24 h; Potency, µM (highest dose often 92.2 µM), most hits filed as inhibitors; 360,000 compounds, 0.21% hits; active means well fitted falling curve with a large enough effect; inconclusive means small, poorly fitted or top-dose-only effect; inactive means no such curve, though single readings can be large or run the other way; further: nearly all actives have a fitted effect of over 50% in size
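Fission yeast RE007 carrying one integrated HIV-1 vpr copy, seeded at OD 0.01 in PMG+AL medium with 23 nL pinned compound. Grown 24 h at 30 degrees; viability read by BacTiter-Glo luminescence after 5 min.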
TbPYK inhibitor: qHTS of Trypanosoma Brucei Inhibitors; Potency, µM (doses to about 76.8 µM), actives largely listed as inhibitors; pyruvate kinase (Trypanosoma brucei), Q57TT1; TbPYK enzyme, Kinase-Glo Plus ATP luminescence, 45 min; 410,000 compounds, 0.12% hits; further: nearly all actives have a fitted effect of over 50% in size
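Activity of T. brucei pyruvate kinase was followed by Kinase-Glo Plus luminescence after the enzyme reacted 45 min at room temperature with 130 uM ADP (final) and substrate. Test compounds were added before ADP at multiple concentrations.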
Each line names hits and unclear results; the compound was inactive in the other large screens. Unless noted, the call rests on the fitted dose curve; in most records, active means well fitted curve in the direction sought with a large enough effect; inconclusive means small, poorly fitted or top-dose-only effect, or another doubt; inactive means no such curve, though single readings can be large; an effect the other way counts as inactive or inconclusive.

Cc1ccc(S(=O)(=O)N(CC(=O)NCc2ccco2)Cc2ccc(F)cc2)cc1	Sm TGR block 39.8µM
O=C1NC(=O)C(=Cc2ccc(SC3CCCCC3)o2)C(=O)N1	Sm TGR block 39.8µM, FMDV antiviral 17.8µM, TbPYK inhibitor inconclusive
Fc1ccccc1N1CCN(c2nccn3nc(-c4ccc(Br)cc4)cc23)CC1	none (no result: RE007 growth inh)
CCOc1ccc(CCNC(=O)c2cnc3c(-c4ccc(F)cc4)c(C)nn3c2C)cc1OCC	none (no result: RE007 growth inh)
COc1cccc(/C(O)=C2/C(=O)C(=O)N(Cc3ccco3)C2c2ccncc2)c1 (configuration not stated)	Sm TGR block 28.2µM
Cc1cccc(N2CC(C)Cn3c2nc2c3c(=O)n(CC(=O)O)c(=O)n2C)c1 (configuration not stated)	none (no result: RE007 growth inh)
Cc1cccc(N2C(=O)CC(Sc3ccccc3C(=O)O)C2=O)c1 (configuration not stated)	Sm TGR block 14µM, RE007 growth inh 5.6µM
COc1ccc(NC(=O)CSc2nc3c(c(=O)[nH]2)CCC3)cc1	none (no result: RE007 growth inh)
Cc1oc(-c2ccccc2F)nc1CS(=O)CC(=O)NC1CCCCC1 (configuration not stated)	Sm TGR block 32µM
CN1CCN(c2ncnc3ccc(-c4cccc(NS(C)(=O)=O)c4)cc23)CC1	none (no result: Sm TGR block, RE007 growth inh, TbPYK inhibitor)
O=C1C2C3C=CC(C3=C(c3ccccc3)c3ccccc3)C2C(=O)N1Cc1ccccc1 (configuration not stated)	Sm TGR block 7.94µM, FMDV antiviral inconclusive, RE007 growth inh inconclusive
CCC(C(=O)NC1C(=O)N2C(C(=O)O)=C(CSc3nnc(C)s3)CSC12)c1ccccc1 (configuration not stated)	Sm TGR block 3.98µM
Cc1ccc(S(=O)(=O)CCC(=O)N(CCCN2CCOCC2)c2nc3ccccc3s2)cc1	Sm TGR block 14µM
CCOC(=O)c1cccc(NC(=O)Cn2ncc3c4ccccc4n(Cc4ccccc4)c3c2=O)c1	none (no result: RE007 growth inh)
O=C(Nc1ccc(N2CCCCC2)cc1)c1ccccn1	FMDV antiviral 2.82µM, RE007 growth inh inconclusive, TbPYK inhibitor inconclusive
O=C(c1ccco1)N(CCC(c1ccccc1)c1ccco1)Cc1ccc(F)cc1 (configuration not stated)	FMDV antiviral inconclusive
CCc1ccc(-c2cc(C)no2)cc1S(=O)(=O)N1CCN(C(=O)c2ccco2)CC1	Sm TGR block 44.7µM
COc1ccc(N2C(=O)CC(Sc3ccccc3C(=O)O)C2=O)c([N+](=O)[O-])c1 (configuration not stated)	Sm TGR block 11µM
C[C@H](NC(=O)c1ccco1)C(=O)Nc1nc(-c2ccccn2)cs1	none (no result: Sm TGR block)
O=c1c2c3c(sc2ncn1/N=C/c1ccc([N+](=O)[O-])o1)CCCC3	FMDV antiviral 28µM
Cc1cnc(Nc2ccc(F)cc2Cl)nc1-c1c[nH]c(C(=O)N[C@H](CO)c2cccc(Cl)c2)c1	none (no result: Sm TGR block, FMDV antiviral, RE007 growth inh)
CCOC(=O)[C@]12Cc3cc(Cl)ccc3[C@H]1N(CC(=O)OC)C(=O)c1ccccc12	FMDV antiviral 10µM (no result: Sm TGR block)
CC1=Nc2ccccc2/C1=C/c1c(O)n(C)c(=O)[nH]c1=O	FMDV antiviral 31.6µM
Cc1[nH]c(/C=C2/C(=O)Nc3ccc(S(=O)(=O)Cc4c(Cl)cccc4Cl)cc32)c(C)c1C(=O)N1CCCC1CN1CCCC1 (configuration not stated)	none (no result: Sm TGR block, RE007 growth inh, TbPYK inhibitor)
O=C(O)c1ccccc1-c1ccc(C=C2C(=O)N(c3ccccc3)C(=S)N(c3ccccc3)C2=O)o1	Sm TGR block 8.9µM, TbPYK inhibitor inconclusive
CN1C(=O)NC(=O)/C(=C\c2ccc([N+](=O)[O-])o2)C1=O	Sm TGR block 7.9µM, TbPYK inhibitor inconclusive
COc1ccc([C@]23Cc4cc(OC)c(OC)cc4C(O2)c2c(cc(C)oc2=O)O3)cc1	Sm TGR block 7.08µM (no result: FMDV antiviral, RE007 growth inh, TbPYK inhibitor)
CC(C)(C)c1ccc(C(=O)NC2=NC(c3cccc(F)c3)CC(=O)N2)cc1 (configuration not stated)	none (no result: RE007 growth inh)
Cc1ccc(-c2ccc(C(=O)Nc3ccccc3)o2)c2ccccc12	Sm TGR block 35.5µM
Cc1ccc(S(=O)(=O)NCc2ccc3[nH]c(C)cc3c2)cc1	Sm TGR block 11µM
Cc1cccc(-n2c(O)c(/C=C3/C(c4ccccc4)=Nc4ccccc43)c(=O)[nH]c2=O)c1	FMDV antiviral inconclusive, RE007 growth inh inconclusive
COCc1c(C(=O)N2CCN(c3ccccc3)CC2)cnn1-c1nccc(-c2ccco2)n1	none (no result: Sm TGR block, RE007 growth inh, TbPYK inhibitor)
O=C(c1ccccc1)c1ccc(N2CCOCC2)c(F)c1	RE007 growth inh inconclusive
CC[N+]1(C)CCC(O)(/C=C/c2ccccc2)C(C(=O)/C=C/c2ccccc2)C1 (configuration not stated)	RE007 growth inh 8.91µM (no result: Sm TGR block)
O=C(Nc1nc2ccc(F)cc2s1)c1nc(S(=O)(=O)Cc2ccccc2F)ncc1Cl	Sm TGR block inconclusive, FMDV antiviral inconclusive (no result: RE007 growth inh)
C=CCNc1sc(C(=O)c2ccc(C)cc2)c(N)c1C#N	none
CC[n+]1c(/C=C/c2ccc(N(C)C)cc2)ccc2ccccc21	Sm TGR block inconclusive, FMDV antiviral 6.3µM, RE007 growth inh 13µM, TbPYK inhibitor inconclusive
Cn1c(=O)c2c(nc(NCCc3ccccc3)n2Cc2ccc(F)cc2)n(C)c1=O	FMDV antiviral inconclusive
O=C(CCS(=O)(=O)c1cccs1)Nc1ccc(C(=O)Nc2cccc(Cl)c2)cc1	FMDV antiviral inconclusive (no result: RE007 growth inh)
COc1ccccc1CN1CCCC(n2cc(C(=O)N3CCCCC3)nn2)C1 (configuration not stated)	none (no result: Sm TGR block, RE007 growth inh, TbPYK inhibitor)
Cc1ccc2cc(C3C(C#N)=C(N)Oc4c3ccc3cccnc43)c(=O)[nH]c2c1 (configuration not stated)	Sm TGR block 11.2µM
CC(=O)c1cccc(N(C(=O)CNC(=O)c2ccco2)C(C(=O)NC2CCCC2)c2ccc(C)o2)c1 (configuration not stated)	FMDV antiviral 1.8µM
CCOc1ccc(CNC(=O)c2ccc3c(c2)sc2nc(-c4ccc(OC)cc4)cn23)cc1	none (no result: RE007 growth inh)
Cc1cccc(-c2nc(CSCC(=O)N3CCN(c4cccc(C)c4C)CC3)c(C)o2)c1	FMDV antiviral inconclusive (no result: RE007 growth inh)
CCOC(=O)C(CS)NCCN[C@@H](CS)C(=O)OCC (some centres not stated)	none (no result: Sm TGR block, FMDV antiviral, RE007 growth inh)
COc1ccc(CN2CCN(CCc3ccccc3)C(CCO)C2)c(O)c1 (configuration not stated)	Sm TGR block 45µM
COc1cc(NC2c3ncccc3C(=O)N2Cc2ccco2)cc(OC)c1OC (configuration not stated)	Sm TGR block inconclusive
COC(=O)c1sc(NC(=O)c2ccco2)nc1C	none
CCOC(=O)c1c(C)[nH]c(CCC(=O)Nc2ccc(N(CC)CC)cc2C)c1C	none (no result: RE007 growth inh)
CCOc1ccccc1N1CC(c2nc3ccccc3n2CCOc2ccc(OC)cc2)CC1=O (configuration not stated)	none (no result: RE007 growth inh)
COC(=O)CN1C(=O)[C@H]2[C@@H](c3ccc(C)o3)N3C(=O)CN(CC4CC4)C(=O)[C@@]3(C)[C@H]2C1=O	Sm TGR block 16µM
COc1ccccc1-c1nnc(NC(=O)CCS(=O)(=O)c2ccccc2)o1	Sm TGR block 39.8µM
NS(=O)(=O)c1ccc(Sc2nc3ccccc3s2)c([N+](=O)[O-])c1	Sm TGR block 45µM, FMDV antiviral inconclusive
COc1cccc(-c2nc(CS(=O)CC(=O)NC3CCCC3)c(C)o2)c1 (configuration not stated)	Sm TGR block inconclusive
COc1cccc(CN(C)Cc2c(O)ccc3ccccc23)c1	Sm TGR block 2.5µM
CCOc1cc(/C=N\O)cc(Cl)c1OCC	Sm TGR block inconclusive
Cc1cc(C)nc(-c2cccc3c2OC(CNC(=O)C2CCOC2)C3)n1 (configuration not stated)	none (no result: Sm TGR block, RE007 growth inh, TbPYK inhibitor)
COc1cc2cc(CCCOC(=O)c3ccc4c(c3)OCO4)oc(=O)c2cc1OC	Sm TGR block 50.1µM
CCc1ccc(S(=O)(=O)Nc2ccc(O)c3ccccc23)cc1	Sm TGR block 10µM (no result: RE007 growth inh)
COc1ccc(CCNC(=O)c2cc(-c3ccco3)nc3ccccc23)cc1	TbPYK inhibitor inconclusive (no result: Sm TGR block)
Cc1cccc(C)c1NC(=O)c1cc(S(N)(=O)=O)c(Cl)cc1O	none (no result: Sm TGR block, FMDV antiviral, RE007 growth inh)
O=C(Nc1ccc(Cl)cc1)[C@@H]1[C@@H]2C(=O)N(c3ccc(Cl)cc3)C(=O)[C@@H]2[C@H]2C=CC=NN21	Sm TGR block 50µM, TbPYK inhibitor inconclusive
Cc1ccc(CCNC(=O)Cn2cccc2)cc1	Sm TGR block 50.1µM

Bioassay records deposited in PubChem by National Center for Advancing Translational Sciences (NCATS).
